Data on ten compounds can be found in ChEMBL document CHEMBL3988442, “University of Dundee, Small-Polar-MMV Screening Library” (2021).

For some of these results: Potency and affinity values are given separately.

Holding throughout (design): scale not given: direction of the effect not stated beside the values
The target of test [1] is Protein translocase subunit SecA (Escherichia coli (strain K12)) (UniProt P10408). As to the kind of experiment: Assay to Identify E. coli SecA ATPase Inhibitors. Format: functional. To be noted: 30 µM.
In test [2] the target is T1, Ubiquitin-activating enzyme e1, putative (Leishmania donovani (strain BPK282A1)) (UniProt E9BSI1).
T1 sequence (whole entry): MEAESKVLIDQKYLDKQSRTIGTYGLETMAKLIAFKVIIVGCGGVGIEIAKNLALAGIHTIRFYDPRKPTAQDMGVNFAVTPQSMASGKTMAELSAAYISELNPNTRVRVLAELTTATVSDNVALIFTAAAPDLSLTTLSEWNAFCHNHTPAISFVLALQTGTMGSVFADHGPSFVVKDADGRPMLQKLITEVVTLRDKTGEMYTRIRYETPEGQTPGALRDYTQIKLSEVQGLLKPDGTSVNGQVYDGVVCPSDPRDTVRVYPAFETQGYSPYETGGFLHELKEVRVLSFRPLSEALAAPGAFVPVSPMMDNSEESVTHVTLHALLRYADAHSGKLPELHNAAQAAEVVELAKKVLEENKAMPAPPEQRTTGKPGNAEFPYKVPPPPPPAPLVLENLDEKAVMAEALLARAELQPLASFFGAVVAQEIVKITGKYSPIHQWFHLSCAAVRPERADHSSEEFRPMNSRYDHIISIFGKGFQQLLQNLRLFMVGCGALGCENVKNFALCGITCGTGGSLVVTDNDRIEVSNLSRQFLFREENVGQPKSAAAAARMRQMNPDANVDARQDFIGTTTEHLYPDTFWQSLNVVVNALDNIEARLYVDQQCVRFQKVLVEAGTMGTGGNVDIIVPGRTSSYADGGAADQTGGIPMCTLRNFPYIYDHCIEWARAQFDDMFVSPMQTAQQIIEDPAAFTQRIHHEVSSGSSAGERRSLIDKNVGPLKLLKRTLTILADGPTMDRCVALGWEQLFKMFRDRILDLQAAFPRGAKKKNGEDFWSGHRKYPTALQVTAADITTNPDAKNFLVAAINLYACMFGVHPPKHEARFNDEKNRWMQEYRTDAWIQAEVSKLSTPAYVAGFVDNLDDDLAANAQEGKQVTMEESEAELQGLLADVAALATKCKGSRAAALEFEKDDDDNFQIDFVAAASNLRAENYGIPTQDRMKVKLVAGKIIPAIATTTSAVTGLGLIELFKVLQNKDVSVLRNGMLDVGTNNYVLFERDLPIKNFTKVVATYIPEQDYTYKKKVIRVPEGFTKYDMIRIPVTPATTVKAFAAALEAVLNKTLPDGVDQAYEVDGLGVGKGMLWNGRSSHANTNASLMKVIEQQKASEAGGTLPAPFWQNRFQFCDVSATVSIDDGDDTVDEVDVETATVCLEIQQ
As to the kind of experiment: Leishmania donovani Ubiquitin Activating Enzyme (LdE1). Format: functional. To be noted: 30 µM.

Test [3] deals with Sialic acid-binding Ig-like lectin 9 (Homo sapiens) (UniProt Q9Y336). As to the kind of experiment: Hs-Siglec9 ALPHAscreen SOP 20170721. To be noted: 10 µM. (In Alpha technology, singlet oxygen from a donor bead excites a nearby acceptor bead.)
In a further test the test system is Trypanosoma cruzi. As to the kind of experiment: Trypanosoma cruzi phosphomannomutase and mannose-1-phosphate guanylyltransferase assay. To be noted: 10 µM. In kind it is functional.
Test [4] deals with T2, Arginase-2, mitochondrial (Homo sapiens) (UniProt P78540).
T2 sequence (whole entry): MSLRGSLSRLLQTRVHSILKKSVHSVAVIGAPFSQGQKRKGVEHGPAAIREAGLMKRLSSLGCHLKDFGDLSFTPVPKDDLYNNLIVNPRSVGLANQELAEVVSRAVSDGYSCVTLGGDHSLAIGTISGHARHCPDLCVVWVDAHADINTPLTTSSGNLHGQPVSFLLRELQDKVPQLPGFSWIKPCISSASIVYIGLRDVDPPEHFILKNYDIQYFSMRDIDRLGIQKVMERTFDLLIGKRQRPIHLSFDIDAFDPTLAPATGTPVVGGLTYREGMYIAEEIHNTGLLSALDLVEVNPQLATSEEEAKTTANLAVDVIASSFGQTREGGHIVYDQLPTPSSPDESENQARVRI
As to the kind of experiment: in vitro enzyme assay to detect the production of urea directly proportional to the activity of Arginase II. Further: in the data most compounds retested in dose-response had high values. Format: functional. To be noted: 33.3 µM.

Test [5] addresses T3, Proteasome subunit beta (Trypanosoma cruzi) (UniProt O96673).
T3 sequence (whole entry): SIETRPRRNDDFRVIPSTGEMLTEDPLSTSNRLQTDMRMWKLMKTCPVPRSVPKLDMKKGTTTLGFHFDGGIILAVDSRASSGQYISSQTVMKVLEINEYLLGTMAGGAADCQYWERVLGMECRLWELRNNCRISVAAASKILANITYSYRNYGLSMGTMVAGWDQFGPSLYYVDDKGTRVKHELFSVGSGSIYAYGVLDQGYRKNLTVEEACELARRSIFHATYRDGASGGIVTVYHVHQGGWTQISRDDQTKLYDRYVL
As to the kind of experiment: Trypanosoma cruzi proteasome chymotrypsin-like activity (TcProtChymo) assay. Further: in the data most compounds retested in dose-response had high values. To be noted: 9.37 µM. Format: functional.

The species entered for a further test is Homo sapiens. As to the kind of experiment: To identify inhibition of the IFN signalling (Jak-Stat) pathway via expression of an eGFP reporter gene under the control of an IFN-stimulated response element (ISRE) containing MxA promoter. Format: functional. As to conditions: 30 µM.
Test [6] addresses T4, Tyrosyl-tRNA synthetase, putative (Trypanosoma cruzi (strain CL Brener)) (UniProt Q4DSP6).
T4 sequence (whole entry): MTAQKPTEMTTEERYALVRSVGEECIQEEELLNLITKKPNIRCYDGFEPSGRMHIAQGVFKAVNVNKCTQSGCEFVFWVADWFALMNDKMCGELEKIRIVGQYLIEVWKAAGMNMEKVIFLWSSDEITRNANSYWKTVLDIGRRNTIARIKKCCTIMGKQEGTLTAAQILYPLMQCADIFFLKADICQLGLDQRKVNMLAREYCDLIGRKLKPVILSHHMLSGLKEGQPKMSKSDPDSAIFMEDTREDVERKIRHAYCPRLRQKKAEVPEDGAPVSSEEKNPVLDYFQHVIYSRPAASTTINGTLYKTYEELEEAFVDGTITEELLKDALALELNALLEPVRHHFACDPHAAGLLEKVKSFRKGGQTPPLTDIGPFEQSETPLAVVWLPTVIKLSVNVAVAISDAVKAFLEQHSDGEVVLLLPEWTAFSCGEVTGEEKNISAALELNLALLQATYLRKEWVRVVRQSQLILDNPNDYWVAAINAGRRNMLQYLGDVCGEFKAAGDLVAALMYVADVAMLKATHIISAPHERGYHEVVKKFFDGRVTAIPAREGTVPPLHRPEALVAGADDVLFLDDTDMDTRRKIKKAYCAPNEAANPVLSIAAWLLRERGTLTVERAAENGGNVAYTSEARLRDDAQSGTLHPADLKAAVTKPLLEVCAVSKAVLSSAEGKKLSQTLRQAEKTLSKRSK
As to the kind of experiment: Trypanosoma cruzi tyrosyl tRNA synthetase (TcYRS) _High Tyrosine SOP. Further: in the data most compounds retested in dose-response had high values. In kind it is functional. To be noted: 30 µM.

Test [7] addresses T4, Tyrosyl-tRNA synthetase, putative (Trypanosoma cruzi (strain CL Brener)). As to the kind of experiment: Trypanosoma cruzi tyrosyl tRNA synthetase (TcYRS) SOP. In kind it is functional. As to conditions: 30 µM.
Test [8] concerns the target Chromo domain-containing protein 1 (Saccharomyces cerevisiae (strain ATCC 204508 / S288c) (Baker's yeast)) (UniProt P32657). As to the kind of experiment: ScCHD-1 Enzyme Inhibition Assay. Further: in the data most compounds retested in dose-response had high values. In kind it is functional. As to conditions: 30 µM.

Sialic acid-binding Ig-like lectin 9 (Homo sapiens), sequence (Q9Y336 whole entry): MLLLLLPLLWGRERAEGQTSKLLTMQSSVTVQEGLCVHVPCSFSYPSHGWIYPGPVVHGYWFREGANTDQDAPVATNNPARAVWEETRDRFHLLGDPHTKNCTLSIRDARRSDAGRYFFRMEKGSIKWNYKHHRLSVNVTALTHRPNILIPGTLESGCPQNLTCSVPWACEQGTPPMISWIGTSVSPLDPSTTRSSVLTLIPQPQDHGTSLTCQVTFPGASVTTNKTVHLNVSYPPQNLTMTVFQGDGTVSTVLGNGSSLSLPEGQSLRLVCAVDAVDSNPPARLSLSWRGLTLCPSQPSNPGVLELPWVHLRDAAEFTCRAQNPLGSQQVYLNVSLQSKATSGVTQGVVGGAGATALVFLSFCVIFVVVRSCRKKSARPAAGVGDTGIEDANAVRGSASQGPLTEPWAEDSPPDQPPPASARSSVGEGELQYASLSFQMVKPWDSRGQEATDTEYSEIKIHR
Protein translocase subunit SecA (Escherichia coli (strain K12)), sequence (P10408 whole entry): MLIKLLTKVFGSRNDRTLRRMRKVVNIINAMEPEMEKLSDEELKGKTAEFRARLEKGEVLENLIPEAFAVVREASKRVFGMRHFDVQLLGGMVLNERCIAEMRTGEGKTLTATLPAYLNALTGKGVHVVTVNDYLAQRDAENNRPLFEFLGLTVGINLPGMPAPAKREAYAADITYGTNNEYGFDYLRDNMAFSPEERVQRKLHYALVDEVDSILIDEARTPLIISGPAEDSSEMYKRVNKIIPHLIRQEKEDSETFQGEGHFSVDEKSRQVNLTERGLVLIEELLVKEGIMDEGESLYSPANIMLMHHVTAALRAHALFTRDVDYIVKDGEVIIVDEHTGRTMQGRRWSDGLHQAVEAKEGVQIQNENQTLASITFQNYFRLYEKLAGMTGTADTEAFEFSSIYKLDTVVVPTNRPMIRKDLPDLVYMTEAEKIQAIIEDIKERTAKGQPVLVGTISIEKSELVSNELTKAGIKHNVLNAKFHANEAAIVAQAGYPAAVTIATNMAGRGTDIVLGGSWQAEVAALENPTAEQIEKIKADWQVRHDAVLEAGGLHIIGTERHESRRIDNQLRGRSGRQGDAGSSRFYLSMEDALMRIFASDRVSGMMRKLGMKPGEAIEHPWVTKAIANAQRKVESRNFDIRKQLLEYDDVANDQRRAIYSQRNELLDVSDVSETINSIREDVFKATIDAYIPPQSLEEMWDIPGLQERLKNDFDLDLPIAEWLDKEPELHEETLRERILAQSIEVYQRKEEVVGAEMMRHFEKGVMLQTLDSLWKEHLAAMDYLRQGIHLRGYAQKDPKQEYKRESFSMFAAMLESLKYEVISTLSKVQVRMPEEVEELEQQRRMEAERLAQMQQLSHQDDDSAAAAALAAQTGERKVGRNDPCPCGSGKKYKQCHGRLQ
Chromo domain-containing protein 1 (Saccharomyces cerevisiae (strain ATCC 204508 / S288c) (Baker's yeast)), sequence (P32657 whole entry, the tested form may be a part): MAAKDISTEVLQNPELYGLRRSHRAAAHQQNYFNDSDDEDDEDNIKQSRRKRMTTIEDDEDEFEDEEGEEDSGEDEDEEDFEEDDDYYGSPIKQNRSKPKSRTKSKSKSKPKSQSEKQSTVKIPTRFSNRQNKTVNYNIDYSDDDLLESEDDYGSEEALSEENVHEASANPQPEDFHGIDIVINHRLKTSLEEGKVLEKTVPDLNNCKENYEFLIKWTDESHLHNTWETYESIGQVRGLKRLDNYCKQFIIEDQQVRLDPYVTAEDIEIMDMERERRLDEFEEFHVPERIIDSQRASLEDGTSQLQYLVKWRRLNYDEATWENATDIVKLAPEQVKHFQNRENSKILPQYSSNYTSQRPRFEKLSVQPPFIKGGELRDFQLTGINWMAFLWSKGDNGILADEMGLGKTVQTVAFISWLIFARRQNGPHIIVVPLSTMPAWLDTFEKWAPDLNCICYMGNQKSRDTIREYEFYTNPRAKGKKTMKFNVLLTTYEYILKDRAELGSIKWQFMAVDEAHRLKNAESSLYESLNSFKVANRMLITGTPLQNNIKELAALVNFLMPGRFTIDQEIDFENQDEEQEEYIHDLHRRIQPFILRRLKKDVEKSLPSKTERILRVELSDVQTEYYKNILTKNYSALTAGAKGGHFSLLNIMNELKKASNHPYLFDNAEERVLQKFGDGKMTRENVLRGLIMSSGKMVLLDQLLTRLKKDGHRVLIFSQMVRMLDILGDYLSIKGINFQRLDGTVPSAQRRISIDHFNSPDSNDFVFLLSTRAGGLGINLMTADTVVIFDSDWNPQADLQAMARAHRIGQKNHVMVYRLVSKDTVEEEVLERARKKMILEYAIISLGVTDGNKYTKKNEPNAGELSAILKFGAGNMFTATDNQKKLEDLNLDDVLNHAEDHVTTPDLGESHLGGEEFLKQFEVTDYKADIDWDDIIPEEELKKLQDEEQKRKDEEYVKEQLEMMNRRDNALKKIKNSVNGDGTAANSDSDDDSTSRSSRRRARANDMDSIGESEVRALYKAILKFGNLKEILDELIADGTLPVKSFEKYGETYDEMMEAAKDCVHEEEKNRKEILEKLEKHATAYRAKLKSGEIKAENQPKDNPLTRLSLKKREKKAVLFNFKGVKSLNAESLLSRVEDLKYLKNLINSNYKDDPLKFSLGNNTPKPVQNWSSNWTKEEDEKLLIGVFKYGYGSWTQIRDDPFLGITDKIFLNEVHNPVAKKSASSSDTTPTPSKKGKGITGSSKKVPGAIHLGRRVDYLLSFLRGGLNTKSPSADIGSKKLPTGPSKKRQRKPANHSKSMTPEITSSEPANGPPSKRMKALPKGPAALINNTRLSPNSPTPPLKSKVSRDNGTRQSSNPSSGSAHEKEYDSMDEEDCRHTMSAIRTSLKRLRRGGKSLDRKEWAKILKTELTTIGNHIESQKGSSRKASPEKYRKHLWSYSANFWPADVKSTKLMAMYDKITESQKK

Consider `CC(C)c1nc(C2CCCN2CC(=O)Nc2ccc(Cl)cn2)no1` (stereo not given), for which the Percent Effect in test [1] was -10.5%; in [2], 18.7%; in test [3], 16.2%; with Trypanosoma cruzi, 5.62%; in test [4] it was -4.88%; in [5], 8.23%. For the same compound, the Percent Effect is 4.35% in the test filed under Homo sapiens, 5.79% in test [6], 10.3% in test [7] and -14.8% in [8].
Take `Cc1cccc(-c2noc(CN3CCc4nn(C)c(=O)cc4C3)n2)c1`: the Percent Effect in test [1] is -3.9%; in [2], 16%; in test [3], 1.97%; in the test with Trypanosoma cruzi it was -0.201%; in test [4], 3.55%; in test [5] it was 0.424%. Moreover, the Percent Effect in the test filed under Homo sapiens is 14.8%; in test [6], -5.79%; in test [7], -15.4%; in test [8] it was 4.01%.
Consider `Cc1nsc(NC(=O)N2CCN(Cc3ccc(F)cc3)C(=O)C2)n1`, for which the Percent Effect in test [1] was -3.7%; in test [2], -10.8%; in test [3], -0.0827%; in the test with Trypanosoma cruzi it was -0.291%; in test [4] it was 3.85%; in test [5], 4.45%. The Percent Effect in the test listed under Homo sapiens turned out to be 5.1%; in test [6], 2.66%; in [7], 2.44%; in [8], 3.97%.
In the case of `Cc1nnc2n1CCN(C(C(=O)NC1CC1)c1ccccc1)C2` (stereo not given), the Percent Effect in [1] was -3.46%; in [2], 2.56%; in [3], 6.36%; with Trypanosoma cruzi, 3.47%; in test [4], 3.69%; in [5], 5.72%. Further, the Percent Effect was 8.81% in the test listed under Homo sapiens, 3.35% in [6], 13.2% in [7] and -2.99% in [8].
Take `CN(C)Cc1ccc(C2CCCCN2C(=O)c2cccc(CO)n2)cc1` (stereo not given): the Percent Effect in test [1] was -5.85%; in test [2], 13.5%; in test [3], 26.3%; with Trypanosoma cruzi it was 9.8%; in test [4], 23.4%; in [5], 9.25%. The Percent Effect in the test filed under Homo sapiens worked out at 8.84%; in [6], 6.92%; in test [7], 14.6%; in test [8], 80.3%.
Take `Cc1c[nH]nc1C1CCCCN1C(=O)Cn1cc(Cl)cn1` (stereo not given): the Percent Effect in test [1] was -0.928%; in [2], 14.7%; in test [3], -3.24%; with Trypanosoma cruzi, -2.96%; in test [4], 3.1%; in [5] it was 15.1%. Also, the Percent Effect in the test listed under Homo sapiens was 7.7%; in test [6] it was 3.17%; in test [7] it was 10%; in test [8], -20.3%.
On to `CC(C)n1ccnc1C1CCN(C(=O)c2ccccc2)CC1`, for which the Percent Effect in test [1] was -5.35%; in test [2] it was 16.2%; in [3], 13.1%; with Trypanosoma cruzi, 9.8%; in test [4] it was 11.5%; in test [5] it was 14%. Further, the Percent Effect in the test filed under Homo sapiens was 14.4%; in test [6], 10.1%; in [7], 19.5%; in [8], -5%.
`Cc1nc(C)n(CC2CN(CCOCC(F)(F)F)CCO2)n1` (stereo not given): the Percent Effect in test [1] is -1.11%; in test [2], 0%; in [3], 2.9%; in the test on Trypanosoma cruzi, 0.602%; in test [4], 2.22%; in [5], 0.594%. Besides, the Percent Effect in the test listed under Homo sapiens was 6.11%; in test [6], -1.58%; in test [7], 2.56%; in test [8], -2.07%.
For `CC(C)(C)n1ncc2c1NC(=O)CC2c1ccccc1` (stereo not given), the Percent Effect in test [1] was -4.86%; in [2] it was 5.41%; in [3], 5.59%; in the test with Trypanosoma cruzi, 2.23%; in test [4], -3.15%; in test [5], 13.2%. For the same compound, the Percent Effect in the test listed under Homo sapiens was 12.2%; in test [6], 3.72%; in test [7], 14.6%; in test [8] it was 96%.
For `COc1c(CNC2CCc3cc(F)ccc32)c(C)nn1C` (stereo not given), the Percent Effect in test [1] was -0.933%; in [2], 7.79%; in [3] it was 8.9%; in the test on Trypanosoma cruzi, -0.187%; in test [4] it was 5.94%; in [5], -1.23%. Besides, the Percent Effect was -9.97% in the test filed under Homo sapiens, 3.92% in test [6], 9.41% in test [7] and -0.439% in [8].
